Compounds with a hit are over-represented: about 19% of the library has one in this group of screens.
HT1080-NT tox: kills 2HG-producing HT-1080-NT fibrosarcoma cells | HT-1080-NT fibrosarcoma viability, CellTiter-Glo ATP luminescence, 48 h | Potency, µM (doses to about 46.1 µM), without a hit: top-dose activity, negative = less viability, usual class: cytotoxic | AID 686970 | 1.6% of 360,000 active;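 further: NT is the 2HG producing partner of a matched IDH1 knockdown line; potency means the concentration at half of the fitted maximal effect; 0% = DMSO-treated cells and -100% = media-only wells without cells; nearly all actives have a fitted effect of over 55% in size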
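Fibrosarcoma NT cells, 750 per well in 5% FBS RPMI, were exposed to compound for 48 hours. Viability: CellTiter-Glo luminescence.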
IL1B secr inh: inhibitors of inflammasome signaling (IL-1 beta secretion); 4.7% of 360,000 active; activity change, % at 57.5 µM; THP-1 LPS/ATP IL-1B secretion, AlphaLISA, 16 h; active compounds read low; AID 743279; in the data active means activity change below about -50%; inconclusive means mostly about -30% to -49%
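Secreted IL-1B measured by AlphaLISA bead assay after 16 h compound exposure of THP-1 cells; compounds (final up to 57.5 uM) added 1 h before LPS (250 ng/mL) and ATP (1.25 mM) stimulation; lower signal means less secretion.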
ELG1 repair inh: blocks ELG1-dependent DNA repair in HEK293T cells; 2.3% of 330,000 active; AID 504467; HEK293T ELG1-luciferase reporter, luminescence, 16 h; DNA damage induced by 5-fluorouridine; Potency, µM (top dose mostly 46.1 µM), inactives show at the top dose activity change, negative = inhibition, hits mostly inhibitors; further: potency means the concentration at half of the fitted maximal effect; nearly all actives have a fitted effect of over 55% in size
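HEK293T cells expressing luciferase-tagged ELG1 (2,000/well) received 5-Fluorouridine plus compound or DMSO for 16 hr at 37 °C. Luciferase was read by ONE-Glo luminescence after 30 min at room temperature.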
HT1080 IDH1KD tx: toxicity to HT-1080 IDH1 knockdown cells (counter line) | 2% of 360,000 active | HT-1080 IDH1 knockdown viability, ATP luminescence, 48 h | Potency, µM (top dose mostly 46.1 µM), for the others: top-dose activity, negative = toxicity, hits mostly cytotoxic;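 further: potency means the concentration at half of the fitted maximal effect; 0% = DMSO wells and -100% = cell-free medium wells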
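Viability of IDH1-knockdown HT-1080 fibrosarcoma cells was assessed by CellTiter-Glo after 48 h at 37 °C with titrated compound; concentration-effect curves were classified by fit quality and response size.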
TDP1 cell CPT: DT40-hTDP1 cell growth loss with CPT; 12% of 420,000 active; Potency, µM (doses to about 46.2 µM), for the others: at the highest dose activity change, negative = growth inhibition, usual class: inhibitors; chicken DT40 Tdp1-/-;hTDP1 cells + 20 nM CPT, ATP luminescence, 48 h; further: potency means the concentration at half of the fitted maximal effect; nearly all actives have a fitted effect of over 55% in size
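Chicken DT40 Tdp1-/- cells stably complemented with human TDP1 were seeded at 400 cells/well in medium containing 20 nM camptothecin, exposed to pin-transferred compounds, and grown at 37 °C for at least 48 hr. Viability was read as ATP luminescence.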
DT40 TDP1 no CPT: qHTS for Inhibitors of human tyrosyl-DNA phosphodiesterase 1 (TDP1): qHTS in cells in absence of CPT; DT40 Tdp1-/- hTDP1 cells, no CPT, ATP luminescence, 48 h; Potency, µM (titrated, usually from 46.2 µM), inactives show top-dose activity change, negative = growth inhibition, hits mostly inhibitors; 15% of 420,000 active; further: potency means the concentration at half of the fitted maximal effect; nearly all actives have a fitted effect of over 55% in size
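A cellular qHTS used chicken DT40 cells lacking endogenous Tdp1 but carrying stably transfected human TDP1. Compounds were applied without camptothecin, and cell growth kinetics were judged by ATP-dependent luminescence after ≥48 hr.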
The depositor's hits bear a star; ? = inconclusive; nt = not tested or not shown; [ ] = dose if it differs, or a comment. Unless noted, the call rests on the fitted dose curve; in most records, active means well fitted curve in the direction sought with a large enough effect; inconclusive means small, poorly fitted or top-dose-only effect, or another doubt; inactive means no such curve, though single readings can be large; an effect the other way counts as inactive or inconclusive. Unless noted, on the % scale 0 is the no-effect control and ±100 the full control effect.

SMILES | HT1080-NT tox | IL1B secr inh | ELG1 repair inh | HT1080 IDH1KD tx | TDP1 cell CPT | DT40 TDP1 no CPT
COc1ccc2[nH]c(=O)c(CN(CCO)S(=O)(=O)c3c(C)ccc4nsnc34)cc2c1 | 13.2% | -17.9 | -1.6% | 12.8% | -2.6% | -23.6%
COc1cc(Cl)ccc1OCc1cc(C(=O)NC2CCc3ccccc32)no1 (configuration not stated) | ? | 4.7 | 6.9% | -18.3% | -10.3% | -17.4%
CCOC(=O)C1CCN(C(=O)CNC(=O)Cn2c(C)cc3ccccc3c2=O)CC1 | -1.2% | -14.9 | 1.1% | 14.0% | 3.2% | -15.5%
CCc1ccc(NC(=O)[C@H](C)NC(=O)C2CCN(C(=O)[C@@H](NC(=O)OC(C)(C)C)C(C)C)CC2)cc1 | -3.9% | -5.9 | ? | 0.3% | 0.5% | -19.1%
OC1COC(c2ccccc2)OC1C(O)C1OC(c2ccccc2)OCC1O (configuration not stated) | 0.5% | 7.9 | nt | 1.3% | 0.8% | -21.6%
COc1ccc(N(CC(=O)NCCC2=CCCCC2)S(=O)(=O)c2ccc(C)cc2)cc1 | nt | nt | -10.7% | nt | nt | nt
CCCCC(OC(=O)CN1C(=O)COc2ccccc21)C(=O)NC1CCCCC1 (configuration not stated) | -7.1% | -3.4 | -5.4% | 2.0% | -1.2% | 16.4µM*
CCCC(=O)N1CCC1(C)C(=O)NS(=O)(=O)c1cccc(C)c1 (configuration not stated) | 10.8% | 34.5 | nt | 29.5% | -5.1% | -1.9%
OCCn1c(-c2ccc(F)cc2)csc1=Nc1ccccc1 | -3.0% | -52.7* | 26.6% | -8.5% | ? | 20.6µM*
Cc1ccc(OCC(=O)Nc2ccc(Cl)c(-c3nc4ncccc4o3)c2)c(C)c1 | nt | nt | nt | nt | ? | 14.6µM*
COc1cc(CNc2ccc(S(N)(=O)=O)cc2)ccc1OCc1ccccc1F | -2.4% | -7.1 | nt | -9.8% | 18.4µM* | ?
COc1ccc(C(C)NC(=O)C2CCN(CCOc3ccc(Cl)cc3Cl)CC2)cc1OC (configuration not stated) | 23.1µM* | -23.8 | nt | ? | 23.1µM* | 23.1µM*
CCN1CCCC1CNC(=O)c1ccc2c(c1)N(Cc1cccc(Cl)c1)C(=O)c1ccccc1S2(=O)=O (configuration not stated) | ? | ? | 19.2% | ? | -22.7% | -2.4%
Cc1ccc(-c2nc(CNC(=O)NC3CCCCC3)c(C)o2)cc1 | nt | nt | nt | nt | -0.7% | 3.1%
Cc1nnc(SCC(=O)NC23CC4CC(CC(C4)C2)C3)s1 | 10.5% | 6.5 | -9.4% | 13.6% | -20.8% | -10.5%
N#Cc1ccc(NC(=S)NC(=O)C2CCCCC2)cc1 | 2.0% | -6.0 | -5.2% | 4.1% | ? | ?
O=C(N/N=C/C(Cl)=C/c1ccccc1)c1cnccn1 | -1.7% | -18.5 | ? | -0.3% | 16.4µM* | 13µM*
Cc1ccc(S(=O)(=O)N2CCCC2C(=O)OCc2ccco2)cc1 (configuration not stated) | -4.4% | -19.8 | 20.9% | ? | 14.6µM* | 20.6µM*
CCOc1ccc(-c2cccc(NS(=O)(=O)c3ccccc3C(F)(F)F)c2)nn1 | nt | nt | nt | nt | ? | 25.9µM*
NC(=O)c1ccc(N2CCN(c3ccccc3O)CC2)c([N+](=O)[O-])c1 | 1.8% | 12.6 | 16.4µM* | -1.9% | -21.6% | ?
C=C[C@@H]1CN2CCC1C[C@H]2[C@H](O)c1ccnc2ccc(OC)cc12 (some centres not stated) | 0.6% | nt | nt | 4.9% | nt | nt
COc1ccc(CN2C[C@H](Sc3nc4ccccc4[nH]3)C[C@H]2C(=O)N2CCCN(C)CC2)cc1C | nt | nt | nt | nt | 2.7%[9.04 µM] | -16.3%
CSc1ccc(Cn2c(C)c(C(=O)NCc3ccc4c(c3)OCO4)sc2=O)cc1 | -7.8% | ? | nt | -8.6% | ? | 14.6µM*
O=C(/C=C/c1ccc(-c2ccccc2[N+](=O)[O-])o1)c1ccc(Br)cc1 | ? | -65.9* | 0.0% | ? | ? | 16.4µM*
Cc1ccc([C@@H]2[C@@H]3C(=O)N(C)C(=O)[C@@H]3[C@]3(C)C(=O)N(Cc4ccc(-c5ccccc5)cc4)CC(=O)N23)o1 | -9.9% | 3.4 | -7.8% | -6.1% | ? | -8.8%
SMILES | HT1080-NT tox | IL1B secr inh | ELG1 repair inh | HT1080 IDH1KD tx | TDP1 cell CPT | DT40 TDP1 no CPT
COC(=O)c1ccc2c(=O)n(CCCCCC(=O)NCc3ccc(OC)cc3)c(=O)[nH]c2c1 | nt | nt | nt | nt | 23.1µM* | ?
CCOC(=O)c1cc(S(=O)(=O)Nc2cc(C)c(Cl)cc2OC)[nH]n1 | nt | nt | nt | nt | -29.1% | -20.0%
O=C(Nc1cccnc1)c1ccc(Cl)c(S(=O)(=O)N2CCc3ccccc32)c1 | 4.6% | -0.2 | 13µM* | -0.3% | 22.3% | -18.1%
COc1ccccc1OCC(=O)N/N=C/C=C/c1ccc([N+](=O)[O-])o1 | -5.5% | -99.6* | ? | ? | 6.51µM* | 7.31µM*
Cn1nnnc1SCCCNCc1cc(Br)ccc1OCc1ccccc1F | nt | nt | nt | nt | 16.4µM* | 16.4µM*
COCCSc1ccccc1C(=O)NCc1cccnc1 | 5.1% | -75.9* | 5.4% | 1.3% | 8.1% | -15.0%
Cc1ccc(S(N)(=O)=O)cc1NC(=O)c1c(-c2c(Cl)cccc2Cl)noc1C | nt | nt | nt | nt | -14.1% | 0.2%
Cc1cccc2cc(C#N)c(SCCN3CCCCC3)nc12 | ? | -59.0* | nt | ? | ? | ?
COc1ccc(CC(=O)N(Cc2ccccc2)c2ccc(C)cc2)cc1S(=O)(=O)N1CCOCC1 | 1.8% | -29.8 | -11.6% | -1.6% | 18.4µM* | 16.4µM*
Cc1ccc(/C=C/C(=O)Nn2cnnc2)cc1 | ? | -114.5* | -3.6% | ? | ? | 14.6µM*
c1ccc(C[n+]2ccc3ccccc3c2)cc1 | -6.1% | 24.0 | nt | -2.4% | 10.3µM* | 16.4µM*
COc1cc(-c2nc(-c3ccc(-c4ccccc4)nc3OC)no2)cc(OC)c1OC | nt | nt | -4.6% | nt | nt | nt
O=c1[nH]c(C2CCN(S(=O)(=O)c3ccccc3)CC2)nc2c1nnn2Cc1c(F)cccc1Cl | ? | -0.3 | -1.0% | ? | 11.8% | -17.1%

From PubChem BioAssay
